Compound activity from PubChem BioAssay.
Cruzain inh Det – inhibitors of Trypanosoma cruzi cruzain with detergent. P25779. purified cruzain, Z-FR-AMC fluorescence, 0.01% Triton. Potency, µM, for inactives: max response, negative = inhibition, most hits filed as inhibitors. actives 0.43% (n = 200,000). AID 1478;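 also: plate controls were neutral wells for no effect and buffer without enzyme for full effect; nearly all actives have a fitted effect of over 40% in size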
Target sequence (P25779 123-467 limits assumed): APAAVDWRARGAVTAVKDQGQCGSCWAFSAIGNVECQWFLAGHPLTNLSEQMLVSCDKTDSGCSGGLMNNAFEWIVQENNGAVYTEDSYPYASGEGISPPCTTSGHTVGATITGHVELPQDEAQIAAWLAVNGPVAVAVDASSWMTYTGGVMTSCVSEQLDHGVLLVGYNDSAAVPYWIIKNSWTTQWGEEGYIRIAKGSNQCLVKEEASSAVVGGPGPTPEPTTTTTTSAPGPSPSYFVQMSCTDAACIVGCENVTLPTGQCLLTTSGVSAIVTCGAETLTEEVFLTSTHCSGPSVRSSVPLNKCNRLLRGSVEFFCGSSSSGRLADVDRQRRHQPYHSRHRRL
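Steps: dispense cruzain (1.5 nM final) in acetate buffer pH 5.5 with DTT and 0.01% Triton X-100; pin-transfer compounds; incubate 15 min RT; add Z-FR-AMC (2 uM final); read fluorescence every 30 s, using the 60 s intensity change.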
Cruzain noTriton – blocks cruzain activity in detergent-free assay | purified cruzain, Z-FR-AMC fluorescence, no detergent | Potency, µM, without a hit: max response, negative = inhibition, hits mostly inhibitors | actives 2.3% (n = 200,000);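 also: plate controls were enzyme without inhibitor for no effect and buffer without enzyme for full effect; nearly all actives have a fitted effect of over 40% in size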
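Detergent-free condition (0.00005% Triton X-100) in acetate buffer pH 5.5 with DTT. 1.5 nM enzyme and compound were pre-mixed 15 min, then 2 uM Z-FR-AMC substrate added; reaction progress from fluorescence change between first and third reads (60 s).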
Active calls of the source: *; ? = inconclusive; ! = repeats disagree. Rows were chosen to be rich in hits. Some 2.4% of all compounds tested hit in one or more screens of this group. Calls follow the shape of the dose curve; as a rule, active = well fitted curve in the direction sought with a large enough effect; inconclusive = small, poorly fitted or top-dose-only effect, or another doubt; inactive = no such curve, though single readings can be large; an effect the other way counts as inactive or inconclusive. Potency is read from the fitted curve at half-maximal effect.

SMILES	Cruzain inh Det	Cruzain noTriton
O=C(Nc1ccccc1)c1nc2ccccc2s1	-7.0%	-4.9%
O=C(Nc1ccccc1)C1CCN(S(=O)(=O)c2ccc3[nH]c4c(c3c2)CCCCC4)CC1	-1.7%	15.8µM*
COc1ccc(N2CCN(C(=O)CN(Cc3ccc(Cl)cc3)S(C)(=O)=O)CC2)cc1	-1.6%	?
CC(C(=O)N(C)C)N(C#N)c1nc(N(C)C)nc(N(C)C)n1 (stereo not given)	2.2%	-12.9%
CCOc1ccc(S(=O)(=O)N(C)c2ccc(OCC(=O)Nc3nc(-c4cc(OC)ccc4OC)cs3)cc2)cc1	-2.4%	7.94µM*
Cc1cc(-c2csc(NC(=O)c3ccc(=O)n(C)n3)n2)c(C)n1CC1CCCO1 (stereo not given)	-9.4%	?
COCC(=O)NCCc1nc2ccccc2[nH]1	-10.7%	?
O=C(c1cccc(C(F)(F)F)c1)N1CCC(O)(CS(=O)(=O)Cc2ccc(Cl)cc2)CC1	2.6%	20.1%
CCC1CCc2c(sc(NC(=O)C3c4ccccc4Oc4ccccc43)c2C(=O)OC)C1 (stereo not given)	0.6%	3.98µM*
C=CCNC(=O)NC(=O)COC(=O)CCCSc1nc2ccccc2[nH]1	-1.2%	-4.2%
O=C(/C=C/c1ccccc1)NC(=S)Nc1ccc(N2CCOCC2)cc1	-4.0%	-5.8%
CCCCN(CCCC)C(=O)c1cc2c(=O)n3cccc(C)c3nc2s1	-6.9%	18.3%
CC1CCCCC12NC(=O)N(CC(=O)Nc1sc3c(c1C(N)=O)CCC3)C2=O (stereo not given)	-22.4%	8.3%
Cc1ccccc1-n1c(/C=C/c2ccc(N(C)C)cc2)nc2ccccc2c1=O	-7.1%	?
Cc1ccc(C(=O)N2CCN(c3ccc(Cl)cc3)CC2)cc1	1.1%	-7.3%
O=[N+]([O-])c1cc(S(=O)(=O)C(F)(F)F)ccc1Sc1nc2ccccc2s1	-6.7%	25.1µM*
Cc1ccccc1OCC(=O)N/N=C/c1cccc(Oc2ccc([N+](=O)[O-])cc2[N+](=O)[O-])c1	-3.2%	?
O=S(=O)(c1ccc2[nH]c3c(c2c1)CCCCC3)N1CCN(c2cccc(Cl)c2)CC1	-0.9%	7.94µM*
COc1ccc(CNC(=O)c2c(Nc3ccccc3C)sc(C(=O)c3ccccc3)c2N)cc1	-0.3%	?
COc1ccc(CCNC(=O)c2ccc(Cn3c(SCc4ccccc4)nc4cccnc43)cc2)cc1	-8.4%	3.8%
CCC1CCc2c(sc(NC(=O)C3c4ccccc4Oc4ccccc43)c2C#N)C1 (stereo not given)	-4.5%	7.94µM*
CCOC(=O)c1ccc(NC(=O)N2CCOc3ccccc32)cc1	-3.2%	10µM*
COc1ccccc1[C@H]1C(c2ccccc2)=NN(c2ccccc2)[C@@H]1CO	-26.2%	?
O=C1N=C(c2ccccc2)S/C1=C\c1cccs1	-22.8%	20µM*
CCCC(C)C(=O)Nc1nc(C)c(-c2csc(Nc3ccc(Cl)cc3)n2)s1 (stereo not given)	2.5%	10µM*
SMILES	Cruzain inh Det	Cruzain noTriton
Cc1ccc(-c2nnc(Nc3ccc(Cl)c(Cl)c3)c3ccccc23)cc1S(=O)(=O)N(C)C	-2.8%	6.31µM*
COc1ccccc1C(=O)NCCc1nc2ccccc2[nH]1	15.8µM*	5.01µM*
COc1ccc(C(=O)NCc2ccc3c(c2)CCN3C(=O)c2ccccc2)cc1	-1.1%	14.2%
O=C(CSc1nc(-c2ccc(F)cc2)nc2c1Cc1ccccc1O2)Nc1cccc(C(=O)O)c1	-4.4%	-2.4%
COC(=O)c1ccc(C(=O)NC(=S)Nc2nc3c(s2)CC(C)CC3)cc1 (stereo not given)	-3.0%	6.4%
COc1ccc(CCn2c(C(C)C)nc3c(c(=O)c4ccccc4n3C)c2=O)cc1	-6.3%	-21.6%
Cc1ccc(C(=O)c2sc(Nc3ccccc3F)c(S(=O)(=O)c3ccccc3)c2N)c(C)c1	-2.6%	6.31µM*
CCn1c2ccccc2c2cc(NC(=O)CSc3nnc(-c4cccc(Cl)c4)o3)ccc21	6.2%	10µM*
COC(=O)c1ccc(C23CC4(C2)[C@H](CN(Cc2ccc(-c5ccccc5)cc2)[C@@H]4c2ccccc2)C3c2ccc(Cl)nc2)cc1 (stereo not given in full)	3.2%	15.8µM*
N#Cc1c(Cl)nc(Cl)c2c1CCN(Cc1ccccc1)C2	-9.1%	-21.8%
O=S(=O)(c1ccc2c(c1)nc1n2CCC1)N1CCOCC1	-2.1%	-7.7%
CCn1c(O)c(/C=C2\C=Nc3ccccc32)sc1=Nc1ccc(C)cc1	3.5%	15.8µM*
CC1=CC(C)(C)n2c(O)c(C3=NC(=S)NC3=O)c3cc(OC(=O)c4cccc5ccccc45)cc1c32	0.9%	3.16µM*
Cc1ccc(NC(=O)COc2ccccc2C(=O)Nc2ccccc2)cc1Cl	-5.8%	24.4%
CC(=O)NCC(=O)NC(Cc1ccccc1)C(N)=O (stereo not given)	1.0%	1.4%
Cc1ccc(C)c(NC(=O)c2nn(C)c3c2CS(=O)(=O)c2ccccc2-3)c1	0.6%	2.1%
COc1cc(-c2nc(S(=O)(=O)c3ccc(C)cc3)c(N3CCOCC3)o2)cc(OC)c1OC	-1.9%	?
O=C(NC(=S)Nc1nc2c(s1)CCCC2)c1ccc(C(=O)c2ccccc2)cc1	-0.2%	25.1µM*
CSc1cccc(NC(=O)c2ccc3c(c2)c(C)c(C)n3Cc2ccc(F)cc2)c1	3.2%	15.8µM*
CC1CCN(c2ncnc3nc[nH]c23)CC1	-3.5%	-11.9%
CCC(=NCCN1CCOCC1)c1c(O)n(-c2ccccc2C)c(=O)[nH]c1=O	1.0%	1.0%
COc1ccc(C(=O)NCc2ccc3c(c2)CCN3C(=O)c2ccc(F)cc2)cc1	-0.4%	9.8%
C/C(=C\C(=O)c1ccccc1)NCc1ccc(F)cc1	-7.2%	0.6%
CCOc1ccc(OCC(=O)NCCc2nc3ccccc3[nH]2)cc1	5.01µM*	0.794µM*
CCCCC(=O)Nc1ccc(C(=O)Nc2ccc(OC)cc2[N+](=O)[O-])cc1	1.9%	15.8µM*
SMILES	Cruzain inh Det	Cruzain noTriton
COc1ccc(C(=O)Nn2c(SCC(=O)c3ccccc3)nc3ccccc3c2=O)cc1	-4.3%	?
COc1ccc(Cl)cc1NC(=O)CC(C)=O	3.1%	-6.0%
CC(C)CC(C(=O)OCC(=O)Nc1cccc(Cl)c1)N1C(=O)C2CC=CCC2C1=O (stereo not given)	14.1µM*	-19.2%
O=C(Nc1ccc(N2CCCC2)cc1)C(c1ccccc1)c1ccccc1	-12.1%	7.94µM*
Cc1ccc(C(=O)CC(=O)COc2ccc(Cl)cc2C)cc1	-3.8%	11.1%
Cc1ccc2sc(NC(=O)c3ccc(N4C(=O)CCC4=O)cc3)nc2c1C	1.7%	?
CC1=C(C(=O)OCc2ccc(C)cc2)C(c2cccc(F)c2F)CC(=O)N1 (stereo not given)	-14.7%	-0.4%
CCOc1ccc(NC(=O)CCS(=O)(=O)c2ccc3c(c2)CCCN3C(C)=O)cc1	4.3%	10.5%
O=C(CCc1ccccc1)Nc1cccc(NC(=O)CCc2ccccc2)c1	-6.2%	-9.3%
CC(NC(=O)CCSCCC(=O)NC(C)c1ccccc1)c1ccccc1 (stereo not given)	-5.9%	-11.2%
Cc1ccc(C2NC(=S)NC(c3ccc(C)cc3)C23C(=O)NC(=O)NC3=O)cc1 (stereo not given)	3.0%	1.2%
Cc1ccc(NC(=O)c2ccc(-n3cccn3)c([N+](=O)[O-])c2)cc1C	-3.5%	-6.1%
O=c1c2c(-c3ccc([N+](=O)[O-])cc3)csc2nc2n1CCC2	-20.8%	-7.9%
CC(=O)Nc1nnc(-c2ccc3c(c2)CCCC3)o1	-1.8%	-10.0%
Cc1ccc(Cl)cc1-n1nnc(-c2nsc(NC(=O)c3ccccc3Cl)n2)c1C	-4.9%	3.16µM*
Cc1cc(C)nc(N2CCC(C(=O)Nc3nnc(C)s3)CC2)n1	3.3%	0.1%
